Assay results taken from PubChem BioAssay (Tox21).
Records with an inconclusive call do not appear. Activity calls are given as the source filed them. Unless noted, calls follow the shape of the dose curve; as a rule, active = well fitted curve in the direction sought with a large enough effect in the repeat runs; inconclusive = weak or mixed curves; inactive = no such curve, though single readings can be large; an effect the other way counts as inactive or inconclusive.

What was measured:
[1] = qHTS assay to identify small molecule agonists of the NFkB signaling pathway - cell viability counter screen (AID 1159515; calls by dose curve; also: series mostly up to about 61 µM; % is scaled to controls: 0 for no effect and ±100 for the full control effect; nearly all actives have a fitted effect of over 55% in size)
In short: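 5 hr compound treatment of NFkB-bla ME-180 cells (2,000/well, seeded overnight beforehand), followed by reporter substrate for 1.5 hr. CellTiter-Glo added afterward; luminescence after 30 min RT.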

[2] = qHTS assay to identify small molecule agonists of the endoplasmic reticulum stress response signaling pathway (AID 1159516; active = well fitted activation curve with a large enough effect in the signal ratio in the repeat runs, not every such curve was filed as active; the % refers to the signal ratio; also: % is scaled to controls: 0 for no effect and ±100 for the full control effect)
In short: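 Reporter HeLa cells (ESRE-beta-lactamase) underwent 5 hr compound incubation at 37 C and 5% CO2 in quantitative HTS format. Detection followed 2 hr of FRET substrate loading at room temperature.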

[3] = qHTS assay to identify small molecule agonists of the endoplasmic reticulum stress response signaling pathway - cell viability counter screen (AID 1159517; calls by dose curve;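 also: HeLa cells carrying an ER stress response element beta-lactamase reporter; series mostly up to about 61 µM; % is scaled to controls: 0 for no effect and ±100 for the full control effect; nearly all actives have a fitted effect of over 50% in size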)
In short: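 ESRE-bla HeLa cells, 1,500 per well, seeded overnight then treated with compounds for 5 hr at 37 C. After the beta-lactamase read, viability in the same wells is measured by CellTiter-Glo luminescence after 30 min at room temperature.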

[4] = qHTS assay to identify small molecule antagonists of the retinoid-related orphan receptor gamma (ROR-gamma) signaling pathway - cell viability counter screen (AID 1159520); also: % is scaled to controls: 0 for no effect and ±100 for the full control effect; nearly all actives have a fitted effect of over 50% in size
In short: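 Tet-on ROR gamma CHO cells were given compounds for 2 hr, then doxycycline hyclate at 1 uM final, and incubated 16 hr at 37 C. Viability was measured as ATP content by CellTiter-Glo luminescence.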

[5] = molecular target: Nuclear receptor ROR-gamma (Homo sapiens) (UniProt P51449); test: qHTS assay to identify small molecule antagonists of the retinoid-related orphan receptor gamma (ROR-gamma) signaling pathway (AID 1159521;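 also: CHO cells with doxycycline inducible ROR-gamma driving an RORE luciferase reporter; top concentration of the series differs between compounds; % is scaled to controls: 0 for no effect and ±100 for the full control effect; nearly all actives have a fitted effect of over 50% in size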)
In short: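 RORγ antagonism is scored from reduced reporter luminescence in Tet-on CHO cells. Induction used 1 uM final doxycycline hyclate for 16 h at 37 C, following a 2 h compound exposure.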

[6] = qHTS assay to identify small molecule agonists of the AP-1 signaling pathway - cell viability counter screen (AID 1159525; calls by dose curve; also: nearly all actives have a fitted effect of over 55% in size)
In short: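 AP-1-bla ME-180 cells in Opti-MEM with 0.5% dialyzed FBS, compound exposure 5 h at 37 C in 15-point titration. Viability read in the same wells as ATP content by CellTiter-Glo luminescence, normalised to tetra-n-octylammonium bromide and DMSO controls.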

[7] = qHTS assay to identify small molecule agonists of the AP-1 signaling pathway (AID 1159526; calls by dose curve; also: % is scaled to controls: 0 for no effect and ±100 for the full control effect)
[8] = qHTS assay to identify small molecule antagonists of the retinoic acid receptor (RAR) signaling pathway (AID 1159552; also: % is scaled to controls: 0 for no effect and ±100 for the full control effect; nearly all actives have a fitted effect of over 50% in size)
In short: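 Quantitative HTS in C3RL4 RARE-luciferase reporter cells. Compounds were added with 1 uM (final) retinol; luminescence was read after 6 hr.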

[9] = qHTS assay to identify small molecule antagonists of the estrogen related receptor (ERR) signaling pathway from Tox21 library - cell viability counter screen (AID 1224834); also: nearly all actives have a fitted effect of over 30% in size; also: potency is read from the fitted curve at half-maximal effect; as to viability change, negative = cytotoxic: % is scaled to controls: 0 for no effect and ±100 for the full control effect
In short: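 CellTiter-Fluor fluorescence measured; ERR cells; 17.5 h compound incubation at 37 C; 30 min reagent step.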

[10] = molecular target: Luciferin 4-monooxygenase (Photinus pyralis) (UniProt P08659); test: qHTS assay to identify small molecule inhibitors of firefly luciferase (AID 1224835); also: series mostly up to about 120 µM; % is scaled to controls: 0 for no effect and ±100 for the full control effect; nearly all actives have a fitted effect of over 25% in size
Chain of Luciferin 4-monooxygenase (Photinus pyralis) (P08659 whole entry, looked up): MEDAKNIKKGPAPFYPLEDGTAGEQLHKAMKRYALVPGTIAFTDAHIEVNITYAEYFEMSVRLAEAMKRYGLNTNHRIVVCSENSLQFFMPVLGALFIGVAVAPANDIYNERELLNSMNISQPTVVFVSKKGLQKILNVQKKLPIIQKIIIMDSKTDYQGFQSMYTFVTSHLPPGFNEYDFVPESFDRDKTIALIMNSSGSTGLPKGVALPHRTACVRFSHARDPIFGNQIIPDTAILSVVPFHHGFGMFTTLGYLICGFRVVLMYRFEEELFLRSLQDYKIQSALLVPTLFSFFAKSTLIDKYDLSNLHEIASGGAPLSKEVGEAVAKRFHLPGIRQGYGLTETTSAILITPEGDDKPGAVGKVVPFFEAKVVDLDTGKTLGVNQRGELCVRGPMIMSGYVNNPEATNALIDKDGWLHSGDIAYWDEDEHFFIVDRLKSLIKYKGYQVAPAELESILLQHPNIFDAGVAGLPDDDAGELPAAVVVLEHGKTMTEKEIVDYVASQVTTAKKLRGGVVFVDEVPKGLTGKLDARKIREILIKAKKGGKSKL
In short: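 Biochemical qHTS: compounds run as interplate titrations against purified firefly enzyme, with D-luciferin and ATP each at its KM concentration. Light output recorded by CCD imaging.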

[11] = qHTS assay to identify small molecule agonists of the constitutive androstane receptor (CAR) signaling pathway - cell viability counter screen (AID 1224836); also: series mostly up to about 92 µM; % is scaled to controls: 0 for no effect and ±100 for the full control effect; nearly all actives have a fitted effect of over 45% in size
In short: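 Counter screen multiplexed with the CAR reporter readout: HepG2 cells co-transfected with hCAR and the CYP2B6-2.2kb construct receive a 15-concentration compound series and 0.75 uM PK11195 (final), then CellTiter-Fluor fluorescence is read after 23 h.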

[12] = qHTS assay to identify small molecule antagonists of the retinoid acid receptor (RAR) signaling pathway - cell viability counter screen (AID 1159551); also: % is scaled to controls: 0 for no effect and ±100 for the full control effect; nearly all actives have a fitted effect of over 35% in size
In short: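 Seed C3RL4 cells; next day add compound, then retinol to 1 uM final; incubate 6 h at 37 C; add CellTiter-Glo; read luminescence after 30 min at RT.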

[13] = qHTS assay to identify small molecule agonists of the retinoic acid receptor (RAR) signaling pathway (AID 1159553); also: potency is read from the fitted curve at half-maximal effect
In short: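 Activation of retinol signaling was monitored via a RARE luciferase reporter in C3RL4 cells. After 6 hr compound treatment at 37 C, detection reagent was added for 30 min at room temperature before luminescence reading.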

[14] = molecular target: Retinoic acid receptor RXR-alpha (Homo sapiens) (UniProt P19793); test: qHTS assay to identify small molecule agonists of the RXR signaling pathway (AID 1159527; calls by dose curve; also: nearly all actives have a fitted effect of over 35% in size; also: potency is read from the fitted curve at half-maximal effect)
Chain of Retinoic acid receptor RXR-alpha (Homo sapiens) (P19793 whole entry, looked up): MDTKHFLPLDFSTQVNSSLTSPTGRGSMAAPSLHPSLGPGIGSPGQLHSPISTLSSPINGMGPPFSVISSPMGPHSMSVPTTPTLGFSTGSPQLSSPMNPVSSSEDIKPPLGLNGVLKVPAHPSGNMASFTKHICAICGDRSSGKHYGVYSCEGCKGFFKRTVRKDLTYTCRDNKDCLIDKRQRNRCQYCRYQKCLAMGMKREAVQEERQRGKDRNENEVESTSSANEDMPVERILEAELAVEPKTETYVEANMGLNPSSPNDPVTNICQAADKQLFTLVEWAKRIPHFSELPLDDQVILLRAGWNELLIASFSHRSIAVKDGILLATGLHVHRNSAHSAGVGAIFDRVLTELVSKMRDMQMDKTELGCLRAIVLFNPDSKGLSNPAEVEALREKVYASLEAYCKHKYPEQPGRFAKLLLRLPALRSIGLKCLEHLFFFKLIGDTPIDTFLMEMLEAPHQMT
In short: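 qHTS of the Tox21 10K library in GeneBLAzer RXR-alpha HEK 293T cells carrying a beta-lactamase reporter […]; 16 hr treatment, 9-cis retinoic acid as agonist control, FRET read-out.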

[15] = qHTS assay to identify small molecule agonists of the RXR signaling pathway - cell viability counter screen (AID 1159529)
In short: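 Cell viability is measured by CellTiter-Glo luminescence, 30 min at room temperature, in wells already read for beta-lactamase. Engineered HEK 293T cells (RXR-alpha-UAS-bla) are dosed 16 hr at 37 C. Tetraoctyl ammonium bromide serves as positive control.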

[16] = qHTS assay to identify small molecule antagonists of the estrogen related receptor (ERR) signaling pathway - cell viability counter screen (AID 1224818);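 also: series mostly up to about 46 µM; viability measured after 17.5 h of compound exposure; % is scaled to controls: 0 for no effect and ±100 for the full control effect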
In short: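 In the same ERR cell assay, compound-treated wells (17.5 h, 37 C) were multiplexed with a fluorogenic viability reagent, CellTiter-Fluor, read after 30 min to flag cytotoxic substances.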

CC(=O)NCCCS(=O)(=O)O
inactive: Potency [1] | Potency [2] | outcome [3] | Potency [4] | Potency [5] | Potency [6] | Potency [7] | Potency [8] | Potency [9] | Potency [10] | Potency [11]

COC(Cc1ccccc1)OC
inactive: Potency [1] | Potency [2] | outcome [3] | Potency [4] | Potency [5] | Potency [6] | Potency [7] | Potency [12] | Potency [13] | Potency [9] | Potency [10] | Potency [11]

CN1CCN(C2=Nc3ccccc3Sc3ccc(Cl)cc32)CC1
inactive: Potency [1] | Potency [2] | outcome [3] | Potency [4] | Potency [5] | Potency [6] | Potency [14] | Potency [15] | Potency [12] | Potency [8] | Potency [13] | Potency [9] | Potency [11]

CC(C)=CCCC(C)CC=O (stereo not given)
inactive: Potency [1] | Potency [2] | outcome [3] | Potency [4] | Potency [5] | Potency [6] | Potency [7] | Potency [12] | Potency [9] | Potency [10] | Potency [11]

NCCCN(CCO)CCO
inactive: Potency [1] | Potency [2] | outcome [3] | Potency [4] | Potency [5] | Potency [6] | Potency [14] | Potency [15] | Potency [12] | Potency [8] | Potency [13] | Potency [9] | Potency [10]

CCCCOc1ccc(CC(=O)NO)cc1
inactive: Potency [1] | Potency [2] | outcome [3] | Potency [4] | Potency [5] | Potency [6] | Potency [7] | Potency [12] | Potency [10]
active: Potency [13] 29.8 µM | Potency [9] 18.8 µM

c1ccc(-c2nc[nH]c2-c2ccccc2)cc1
inactive: Potency [1] | Potency [2] | outcome [3] | Potency [4] | Potency [5] | Potency [6] | Potency [7] | Potency [12] | Potency [9] | Potency [10] | Potency [11]

O=C(O)[C@@H]1[C@H]2C[C@H]3c4[nH]c5ccccc5c4CCN3C[C@@H]2CC[C@@H]1O
inactive: Potency [1] | Potency [2] | outcome [3] | Potency [4] | Potency [5] | Potency [6] | Potency [14] | Potency [15] | Potency [12] | Potency [13] | Potency [9] | Potency [10] | Potency [11]

O=C(O)C1CCC(C(=O)O)CC1 (stereo not given)
inactive: Potency [1] | Potency [2] | outcome [3] | Potency [4] | Potency [5] | Potency [6] | Potency [15] | Potency [12] | Potency [13] | Potency [9] | Potency [10] | Potency [11]
active: Potency [14] 5.48 µM

O=C1[C@H](CC[C@H](O)c2ccc(F)cc2)[C@@H](c2ccc(O)cc2)N1c1ccc(F)cc1
inactive: Potency [1] | Potency [2] | outcome [3] | Potency [4] | Potency [5] | Potency [6] | Potency [7] | Potency [12] | Potency [13] | Potency [10] | Potency [11]

CC(=O)N(O)CCCCCNC(=O)CCC(=O)N(O)CCCCCNC(=O)CCC(=O)N(O)CCCCCN
inactive: Potency [1] | Potency [2] | outcome [3] | Potency [4] | Potency [5] | Potency [6] | Potency [14] | Potency [15] | Potency [12] | Potency [8] | Potency [13] | Potency [10]

O=C=NC1CCC(CC2CCC(N=C=O)CC2)CC1 (stereo not given)
inactive: Potency [1] | Potency [2] | outcome [3] | Potency [4] | Potency [5] | Potency [6] | Potency [7] | Potency [12] | Potency [10] | Potency [11]

CCOC(=S)SSC(=S)OCC
inactive: Potency [1] | Potency [2] | outcome [3] | Potency [4] | Potency [5] | Potency [6] | Potency [7] | Potency [9] | Potency [11]

NC1CCN(c2nc3c(cc2F)c(=O)c(C(=O)O)cn3-c2ccc(F)cc2F)C1 (stereo not given)
inactive: Potency [1] | Potency [2] | outcome [3] | Potency [4] | Potency [5] | Potency [6] | Potency [7] | Potency [12] | Potency [13] | Potency [9] | Potency [10] | Potency [11]

COc1ccc2[nH]c(S(=O)Cc3ncc(C)c(OC)c3C)nc2n1 (stereo not given)
inactive: Potency [1] | Potency [2] | outcome [3] | Potency [4] | Potency [5] | Potency [6] | Potency [7] | Potency [12] | Potency [10] | Potency [11]

C=CC(=O)OCCOC(=O)CCC(=O)O
inactive: Potency [1] | Potency [2] | outcome [3] | Potency [4] | Potency [5] | Potency [6] | Potency [14] | Potency [15] | Potency [12] | Potency [9] | Potency [10]

Cc1c(Cn2ccnc2)c2ccccc2n1CCC(=O)O
inactive: Potency [1] | Potency [2] | outcome [3] | Potency [4] | Potency [5] | Potency [6] | Potency [14] | Potency [15] | Potency [12] | Potency [10] | Potency [11]

CCN(CCO)CCCC(C)Nc1ccnc2cc(Cl)ccc12 (stereo not given)
inactive: activity, negative = cytotoxic [1] 7.84% [at 6.95 µM] | activation [2] -0.628% [at 6.95 µM] | activity change, negative = cytotoxicity [3] 5.2% [at 6.95 µM] | activity, negative = cytotoxicity [4] 0.752% [at 8.39 µM] | activity change, negative = inhibition [5] 13.3% [at 8.39 µM] | viability change, negative = cytotoxic [6] 2.23% [at 6.97 µM] | activation [14] 7.66% [at 6.98 µM] | activity change, negative = cytotoxicity [15] -6.26% [at 6.97 µM] | activity change, negative = cytotoxicity [12] 0.797% [at 8.39 µM] | activity, negative = inhibition [8] -1.6% [at 8.39 µM] | activation [13] 0.716% [at 8.36 µM] | viability change, negative = cytotoxic [9] -2.66% [at 8.39 µM] | viability change, negative = cytotoxic [11] -11% [at 8.39 µM]

CCC(C)N(C)C(=O)c1cc2ccccc2c(-c2ccccc2Cl)n1 (stereo not given)
inactive: Potency [1] | Potency [2] | outcome [3] | Potency [4] | Potency [5] | Potency [6] | Potency [7] | Potency [12] | outcome [16] | Potency [10] | Potency [11]

O=C(/C=C/c1ccc(O)c(O)c1)O[C@@H]1C[C@](O)(C(=O)O)C[C@@H](O)[C@H]1O
inactive: Potency [1] | Potency [2] | outcome [3] | Potency [4] | Potency [5] | Potency [6] | Potency [14] | Potency [15] | Potency [8] | Potency [13] | Potency [10] | Potency [11]
